Assay outcomes from PubChem.
A selection: hits, their analogues and other compounds. The true share with any hit is near 3.4%.
hcDAF12 agonist – H. contortus DAF-12 activation, primary screen; AID 652067; HEK293 hcDAF-12 lit1-tk-luc reporter, luminescence; 0% DMSO, 100% Δ7-dafachronic acid; 370,000 compounds, 1.4% hits; activation, % at 6.8 µM;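 active = activation above the mean of all tested compounds plus 3 SD, cut at about 5.5% in these data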
NF-kB neuron act – NF-kB expression increase, human neuronal cells; NF-kB reporter expression; active compounds read high; fold change at 12.5 µM; 190,000 compounds, 1.6% hits; in the data active = fold change above about 3.3
APP 5'UTR act – APP 5'UTR luciferase reporter activation | SH-SY5Y APP 5'UTR luciferase reporter, luminescence; zero percent = DMSO vehicle wells | activation, % at 2 µM | 190,000 compounds, 1% hits;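 active = activation above a set limit, based on mean plus 3 SD of controls, cut at about 140% in these data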
hgDAF12 agonist – agonists of H. glycines DAF-12 nuclear receptor. AID 687014. activation, % at 6.8 µM. HEK293 GAL4-hgDAF12 UAS-luciferase reporter, agonist luminescence; normalized to butyrate control. 370,000 compounds, 1.8% hits;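 active = activation above a cutoff set at the mean of all screened compounds plus 3 SD, cut at about 10% in these data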
ssDAF12 agonist – S. stercoralis DAF-12 activation, primary screen; HEK293 ssDAF-12/GRIP1 lit1-tk-luc reporter, luminescence; % of 3 µM dafachronic acid response; activation, % at 6.8 µM; 370,000 compounds, 1% hits; AID 652126;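 active = activation above the mean over all tested compounds plus 3 SD, cut at about 0.9% in these data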
Large screens that a line does not name were inactive.

NC(=S)N/N=C/c1c[nH]c2ccccc12	ssDAF12 agonist 1.8 (no result: NF-kB neuron act, APP 5'UTR act)
O=C(CSc1ccc2nc(-c3ccccc3)cn2n1)NCC1CCCO1 (stereo not drawn)	none (no result: NF-kB neuron act, APP 5'UTR act)
O=C(CSc1nc2ccccc2nc1N1CCCC1)N1CCN(c2cccc(C(F)(F)F)c2)CC1	none (no result: NF-kB neuron act, APP 5'UTR act)
CN(C)/C=N/c1nc(-c2ccc3c(c2)OCO3)cs1	hgDAF12 agonist 11
CN(C)N1C(N)=C(C#N)C(c2cccs2)C2=C1CC(C)(C)CC2=O (stereo not drawn)	ssDAF12 agonist 2.0
O=C(NCC1COc2ccccc2O1)c1ccc(NC(=O)C(Cl)Cl)cc1 (stereo not drawn)	none (no result: NF-kB neuron act, APP 5'UTR act)
Nc1ccc(C(=O)c2cccs2)cc1	none
O=C(CN1CCOCC1)N/N=C/c1cc2ccccc2nc1Cl	none
CCOP(=O)(OCC)/C(C#N)=C/c1c[nH]c2ccccc12	none (no result: NF-kB neuron act, APP 5'UTR act)
CSc1nnc2c3cc(F)ccc3n(C)c2n1	ssDAF12 agonist 1.0 (no result: NF-kB neuron act, APP 5'UTR act)
Cc1ccc(C)c(N(CC(=O)Nc2ccc(-c3nc4ccc(C)cc4s3)cc2)S(C)(=O)=O)c1	ssDAF12 agonist 1.6
Cc1cc(C)nc(SC2CCCCC2O)n1 (stereo not drawn)	hcDAF12 agonist 5.8
CCc1cccc2c(C(C)c3ccccc3O)c[nH]c12 (stereo not drawn)	ssDAF12 agonist 2.2 (no result: NF-kB neuron act, APP 5'UTR act)
CN(C)c1ccc(/C=N/N2C(=N)N(c3ccccc3)C(=S)C2=Nc2ccccc2)cc1	APP 5'UTR act 180 (no result: hcDAF12 agonist, NF-kB neuron act, hgDAF12 agonist, ssDAF12 agonist)
CN(CCO)c1ccc2c(c1)Oc1ccccc1CN(Cc1cn(Cc3ccccc3C(F)(F)F)nn1)S2(=O)=O	none (no result: NF-kB neuron act, APP 5'UTR act)
O=C(NC12CC3CC(CC(C3)C1)C2)c1ccc(-c2ccc(Cl)cc2)o1	none
O=C(NC12CC3CC(CC(C3)C1)C2)c1ccc(-c2ccccc2Cl)o1	APP 5'UTR act 182
O=C(NCCc1ccccc1)C(=Cc1ccc(C(=O)O)cc1)C(=O)NCCc1ccccc1	none
CC1(c2nnnn2Cc2ccccc2)CCCC(=O)N1Cc1cccs1 (stereo not drawn)	none (no result: NF-kB neuron act, APP 5'UTR act)
COc1ccc2c(C(=O)c3ccc(C)cc3)n(CCCC(N)=O)[n+]([O-])c2c1	hcDAF12 agonist 6.1 (no result: NF-kB neuron act, APP 5'UTR act)
Cc1cccc(NC(=O)c2cnc3n(c2=O)CCS3)c1	none
Cc1csc(SCC(=O)Nc2sccc2C(N)=O)n1	hgDAF12 agonist 10.8
CCCCOc1ccc(C(=O)Oc2ccc(C)nc2)cc1	none
Cc1cc(C(=O)NN=C(Cc2ccccc2)Cc2ccccc2)c(C)o1	none
COc1ccc2c(c1)CCCN2C(=O)C1CCCN(S(=O)(=O)c2c(C(C)C)cc(C(C)C)cc2C(C)C)C1 (stereo not drawn)	none (no result: NF-kB neuron act, APP 5'UTR act)
O=C(c1cc(Br)cc(Br)c1)N1CCC(Oc2cccnc2)CC1	none (no result: NF-kB neuron act, APP 5'UTR act)
COC(=O)c1ccc(NC(=O)C(=O)c2cccn2C)cc1	NF-kB neuron act 8.4, hgDAF12 agonist 18
Cc1occc1-c1nnc(SCC(=O)NCc2ccc(Cl)cc2)n1-c1ccccc1	none (no result: NF-kB neuron act, APP 5'UTR act)
Brc1ccc(-c2nnc(-c3cccc(Br)c3)o2)cc1	none
Cc1ccc(N2C(=O)c3cccc4c([N+](=O)[O-])ccc(c34)C2=O)c2cccnc12	none (no result: NF-kB neuron act, APP 5'UTR act)
N#Cc1ccc(-c2nc3c4ccccc4ccn3c2Cc2cccc(Cl)c2)cc1	hgDAF12 agonist 11 (no result: NF-kB neuron act, APP 5'UTR act)
CC(=O)N1CCc2cc(S(=O)(=O)NC3CCN(C(=O)CCl)CC3)ccc21	none (no result: NF-kB neuron act, APP 5'UTR act)
Cn1c2ccccc2c2nnc(SCC(N)=O)nc21	ssDAF12 agonist 0.9 (no result: NF-kB neuron act, APP 5'UTR act)
NNc1nc2c(-c3ccc(F)cc3)nnn2c2ccccc12	hcDAF12 agonist 6.4, hgDAF12 agonist 10, ssDAF12 agonist 1.3
CCCCNC(=S)N/N=C/c1sccc1C	hgDAF12 agonist 11
C=CCn1c(SCC(=O)c2ccc(-c3ccccc3)cc2)nnc1-c1ccc(OC)cc1	none (no result: NF-kB neuron act, APP 5'UTR act)
COc1ccc(-c2cc3nnc(-c4ccccc4)nc3s2)cc1	none
O=C1/C(=C/c2ccco2)CCc2ccccc21	hcDAF12 agonist 6.2, APP 5'UTR act 164
CC(=O)NCc1ccc(C(=O)CCl)s1	NF-kB neuron act 4
CN(C)c1ccc(NC(=O)c2cccc(C(=O)Nc3ccc(N(C)C)cc3)n2)cc1	none
O=S(=O)(c1ccc(Br)cc1)n1c(Cc2ccccc2)nc2ccccc21	none
O=C(Nc1ncc(Cc2cccc(Cl)c2Cl)s1)C1CCCO1 (stereo not drawn)	none
CN1CCCCC(NC(=O)c2ccc3ccccc3c2)C1=O (stereo not drawn)	hgDAF12 agonist 11 (no result: NF-kB neuron act, APP 5'UTR act)
Nc1ncn(CC(=O)c2ccccc2)n1	NF-kB neuron act 6.2
NC(=O)CCCn1c(C(=O)c2ccc(Cl)cc2)c2ccc(C(F)(F)F)cc2[n+]1[O-]	ssDAF12 agonist 1.2 (no result: NF-kB neuron act, APP 5'UTR act)
CSc1nc(O)c(C(c2cccc([N+](=O)[O-])c2)c2c(O)nc(SC)[nH]c2=O)c(=O)[nH]1	hcDAF12 agonist 6.0
